# Results taken from PubChem BioAssay (NCI).
# “And” between values parts separate entries of the source, which are not always exact repeats. Equal entries are not always repeated. About 83,000 compounds went through this panel and 20% of them were active in at least one assay; those are over-represented in the sample as a whole.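 In brief: 96-well plates, 48 h treatment, single concentration, percent growth endpoint.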 Values without a mark were called inactive. The source made the active and inactive calls. How the source made its calls: active means growth percent below 10; inactive means the rest.
# Test system: MDA-MB-468 breast
# Experiment: NCI-60 one-dose screen, 48 h (100 = growth as untreated, 0 = no growth, -100 = all killed)
# Conditions: 10 µM unless noted
row,SMILES,growth
1,Oc1ccc(Cl)cc1/C=N\NC(=S)N/N=C/c1cc(Cl)ccc1O,1.29% (active)
2,CCOC(=O)[C@]1(Br)CC[C@@]1(Br)C(=O)OCC,44.9%
3,COc1cc(-c2nn3c(/C=C4/C(=O)Nc5ccccc54)c(-c4ccc(C)cc4)nc3s2)cc(OC)c1OC,41%
4,CC(=O)O[C@H]1CC[C@]2(C)[C@H]3CC=C4[C@@H]5CC(C)(C)CC[C@]5(C(=O)N5CCN(CCC#N)CC5)CC[C@@]4(C)[C@]3(C)CC[C@H]2C1(C)C,32.2%
5,CN1CCN(CCCOc2ccc3nc(Nc4ccc(C(F)(F)F)c(Cl)c4)ccc3c2)CC1,30%
6,CCN(CC)CCCNc1cccc2c(C)cc(OC)nc12,74.8%
7,CC(=O)Nc1ccc(C(=O)Nc2cc(-c3ccccc3)ccc2N)cc1,110%
8,CC(=O)Nc1cccc2cc(O)ccc12,112% and 101% and 110%
9,COc1ccc2[nH]c(C(=O)OCc3ccc4c(Cl)cc(Cl)c(O)c4n3)cc2c1,-83.1% (active)
10,O=C(CSc1nnc(-c2cc(-c3ccccc3)nc3ccccc23)o1)c1ccc(Br)cc1,103%
11,Cn1cc(-c2csc(-c3cn(C(=O)OC(C)(C)C)c4ccccc34)n2)c2cccnc21,-8.84% (active)
12,CCCCn1c(Cc2ccc(Cl)cc2)nc2cc(OC)c(OC)cc2c1=O,58.6%
13,NS(=O)(=O)c1ccc(Nc2nc(SCC(=O)c3ccc(Cl)cc3)nc3ccccc23)cc1,82.4%
14,CN(C)CCCN(c1nc(C(Cl)(Cl)Cl)ns1)c1nc(C(Cl)(Cl)Cl)ns1,14.5%
15,COc1cc2nccc(Oc3ccc(NC(=O)Nc4cc(C)on4)c(Cl)c3)c2cc1OC,15%
16,C=C(C)[C@@H]1CC[C@]2(C(=O)O)CC[C@]3(C)[C@H](CC[C@@H]4[C@@]5(C)C[C@@H](CC#Cc6ccc(Cl)cc6)C(=O)C(C)(C)[C@@H]5CC[C@]43C)[C@@H]12,16.9%
17,Nc1cc(Cl)cc2cccnc12,92.7%
18,O=C(Oc1cccc2ccccc12)c1ccccc1C(=O)c1ccccc1,103%
19,C=C(C)[C@@H]1CC[C@]2(C(=O)Nc3ccccn3)CC[C@]3(C)[C@H](CC[C@@H]4[C@@]5(C)CCCNC(C)(C)[C@@H]5CC[C@]43C)[C@@H]12,-13.8% (active)

row,SMILES,growth
1,COc1cc2c(c(OC)c1OC)-c1ccc(NNC(N)=S)c(=O)cc1[C@@H](NC(C)=O)CC2,-14.2% (active)
2,COc1ccc2c(c1)OC13Oc4cc(OC)ccc4C=C1CCCCC3=C2,95.6%
3,COCCOc1cc2ncnc(N3CCN(c4cc(S(C)(=O)=O)c(C)cc4Cl)CC3)c2cc1OCCOC,90.2%
4,COc1cc2ncnc(Oc3cccc(NC(=O)Nc4cc(C(C)(C)C(F)(F)F)on4)c3)c2cc1OC,12.4%
5,COc1ccc(C(=O)c2cc(OC)c(C)c(OC)c2)cc1OC(=O)CCl,38.3%
6,COc1c(CCC[P+](c2ccccc2)(c2ccccc2)c2ccccc2)cc2c(c1OC)OCO2,-28% (active)
7,COc1ccc(-c2cc(-c3cccnc3)nc3sc(C(=O)Nc4ccccc4)c(N)c23)cc1OC,80.8%
8,CC1=CC(C)=Nc2ccc(Cl)cc2N1,109%
9,COC(=O)[C@]1(C)CCC[C@]2(C)c3ccc(C(C)C)cc3C(=O)[C@@H](Br)[C@@H]12,78.3%
10,Clc1ccc2oc3c(NCCCn4ccnc4)c4ccccc4nc3c2c1,51.6%
11,O=C1[C@H]2Cc3c([nH]c4ccccc34)[C@H](c3ccc(Cl)cc3)N2C(=O)CN1C1CCN(Cc2c(Cl)cccc2Cl)CC1,57.5%
12,CCOC(=O)C1=C(N)Oc2c(sc3c(C)cccc23)C1c1ccc(Cl)cc1 (configuration not stated),-2.2% (active)
13,O=C(Nc1ccc(Cl)c(Cl)c1)OCc1ccco1,0.972% (active)
14,COCCOCCOCc1n(Cc2ccc3ccccc3c2)c2ccccc2[n+]1Cc1ccc2ccccc2c1,-20.6% (active)
15,CC(=O)C(CO)C(=O)Nc1ccccc1 (configuration not stated),104%
16,N#CC1C(=O)c2ccccc2C1c1ccccc1 (configuration not stated),94.3% and 119%
17,CC(C)(C)c1ccc(S(=O)(=O)O)s1,109%
18,CCN(CC)CCCC(C)NC(=S)N/N=C(\C)c1ccccn1 (configuration not stated),-7.86% (active)
